# PubChem BioAssay (NCI)
# The panel holds about 83,000 compounds, 20% with a hit somewhere; the sample as a whole holds those more often.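 Plates (96-well) were seeded with cells, treated with compound at one concentration, and incubated for 48 hours before percent growth was determined.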 A number with no mark means an inactive call. Calls of active or inactive are those of the source. The calls were made as follows: active = growth percent below 10; inactive = the rest.
# Columns and labels:
# Assay in all cases: NCI-60 one-dose screen, 48 h (100 = growth as untreated, 0 = no growth, -100 = all killed)
# Details in all cases: 10 µM unless noted
# NCI-H23 lung = test system: NCI-H23 lung
# NCI-H226 lung = test system: NCI-H226 lung
# NCI-H322M lung = test system: NCI-H322M lung
# HOP-62 NSCLC = test system: HOP-62 NSCLC
# NCI-H460 lung = test system: NCI-H460 lung
# HOP-92 NSCLC = test system: HOP-92 NSCLC
# NCI-H522 lung = test system: NCI-H522 lung
# A549/ATCC NSCLC = test system: A549/ATCC NSCLC
# 786-0 renal = test system: 786-0 renal
# COLO 205 colon = test system: COLO 205 colon
# DU-145 prostate = test system: DU-145 prostate
# K-562 leukemia = test system: K-562 leukemia
# MALME-3M melanoma = test system: MALME-3M melanoma
# MDA-MB-231 breast = test system: MDA-MB-231 breast
# RXF 393 renal = test system: RXF 393 renal
# SF-268 CNS = test system: SF-268 CNS
# SF-295 CNS = test system: SF-295 CNS
# SF-539 CNS = test system: SF-539 CNS
# UACC-257 melanoma = test system: UACC-257 melanoma
# M14 melanoma = test system: M14 melanoma
Compound,growth (NCI-H23 lung),growth (NCI-H226 lung),growth (NCI-H322M lung),growth (HOP-62 NSCLC),growth (NCI-H460 lung),growth (HOP-92 NSCLC),growth (NCI-H522 lung),growth (A549/ATCC NSCLC),growth (786-0 renal),growth (COLO 205 colon),growth (DU-145 prostate),growth (K-562 leukemia),growth (MALME-3M melanoma),growth (MDA-MB-231 breast),growth (RXF 393 renal),growth (SF-268 CNS),growth (SF-295 CNS),growth (SF-539 CNS),growth (UACC-257 melanoma),growth (M14 melanoma)
CNc1ncc2cc(-c3cc(NC(=O)NCCC(C)(C)C)c(F)cc3C)c(C)nc2n1,12.8%,33.1%,4.99% (active),5.28% (active),21.3%,-44.3% (active),-5.5% (active),12.2%,29.8%,-34.5% (active),32.6%,3.92% (active),1.23% (active),1.7% (active),-23.3% (active),26.5%,25.5%,27.5%,-10.3% (active),-12.4% (active)
COc1cc(Nc2ncc(F)c(Nc3ccc4c(n3)NC(=O)C(C)(C)O4)n2)cc(OC)c1OC,52.1%,12.2%,41.8%,27.3%,65%,2.19% (active),6.57% (active),26.8%,29%,18.9%,48.8%,66.5%,88.7%,41.7%,-40.3% (active),29.8%,59.9%,-14.8% (active),57.1%,57.5%
CN(C[C@@H]1COCCO1)S(=O)(=O)Nc1ccc2ccc3ncc(-c4cnn(C)c4)cc3c(=O)c2c1,30.6%,40.9%,26.3%,36.4%,35%,16.9%,11.2%,48.1%,41.3%,49.3%,44%,39.5%,46%,49.5%,-2.79% (active),35%,19.3%,0.172% (active),69.3%,35.3%
Cn1ccnc1C(=O)/C=C/c1ccc(CC(=O)Nc2ccc(S(F)(F)(F)(F)F)cc2)cc1,-12.7% (active),-15.3% (active),-5.16% (active),-73% (active),-37.9% (active),5.09% (active),-51.1% (active),-33.7% (active),-82.7% (active),-55.2% (active),8.82% (active),0.513% (active),51.4%,-2.8% (active),-70.6% (active),7.07% (active),-6.63% (active),-84.7% (active),54.6%,-27.4% (active)
COc1cc2nc(Nc3cccc(Cl)c3)nc(N)c2cc1OC,88.2%,90.3%,89.7%,106%,66.9%,40.6%,101%,73.4%,62%,-60.1% (active),32.3%,24%,107%,60.3%,45.4%,77.1%,108%,90.3%,90.3%,78.4%
CNS(=O)(=O)Nc1nccc(Cc2c(C)c3ccc(Oc4ncccn4)cc3oc2=O)c1F,24.1%,58%,33.3%,42.8%,61.3%,-4.71% (active),52%,38.3%,68%,8.97% (active),61.3%,26.2%,4.1% (active),41%,44.9%,78%,70.6%,68%,-5.41% (active),13.3%
Cn1cc(-c2cnn3c(N)c(Br)c([C@@H]4CCCNC4)nc23)cn1,39.6%,60%,48.2%,28.8%,35%,54.6%,28.4%,41.5%,37%,14.3%,37.1%,17.9%,50.4%,35.3%,-2.46% (active),60.1%,24.1%,22.6%,70.7%,33.4%
CCCCn1c(C)nc2ccc(Nc3nc(N4CCN(C)CC4)nc4nc[nH]c34)cc21,95.5%,93%,91.3%,90.9%,104%,64.8%,87.2%,94.2%,92.8%,87.9%,91.8%,83.2%,102%,86.2%,95%,73.2%,105%,87.6%,101%,107%
O=C(Cc1ccc(/C=C/C(=O)c2ncc[nH]2)cc1)Nc1ccc(S(F)(F)(F)(F)F)cc1,68.5%,93.7%,95%,93.8%,98.2%,97%,65.8%,76.7%,88.5%,82.7%,78.5%,17.8%,88%,70.4%,94.7%,80%,80.8%,93.2%,103%,67.7%
Cn1nccc1Nc1nccc(-c2ccn([C@H](CO)c3ccc(Cl)c(F)c3)c(=O)c2)n1,68.5%,110%,61%,78.8%,99.5%,103%,71.2%,72.3%,93%,14.4%,93.5%,84.2%,0.796% (active),90.8%,108%,96.4%,98.3%,104%,1.1% (active),24.3%
O=C1C=CC2(NN=C(c3ccccc3)N2c2cccc(Cl)c2)C(Cl)=C1 (stereo not given),85.9%,86.5%,82.6%,63.8%,91.8%,84.5%,36.6%,80.1%,98%,103%,103%,28.6%,107%,61.6%,92.4%,74.9%,76.7%,96.8%,78.4%,84.7%
COCC(=O)NC/C=C/c1ccc2ncnc(Nc3ccc(Oc4ccc(C)nc4)c(C)c3)c2c1,39.3%,53.5%,10.8%,58.8%,50.7%,23.8%,14.8%,46%,55%,9.48% (active),30.7%,47.9%,4.79% (active),42.7%,45.4%,52.3%,62.4%,48%,24.6%,13.1%
Cc1cc(-c2cc(OC(=O)c3ccccc3)ccc2Cl)cc2nnc(Nc3ccc(OCCN4CCCC4)cc3)nc12,78.9%,78.6%,102%,50.2%,81.6%,40.8%,49.2%,69.4%,98.9%,62.8%,83.2%,-21.5% (active),79.2%,70.6%,59.3%,92.8%,92.7%,87.1%,52.1%,-8.09% (active)
COc1cc2ncnc3c2cc1OCCCCCN(C)Cc1ccc(Br)cc1N3,70.2%,88.3%,0.138% (active),74.5%,36.7%,64.6%,-9.44% (active),35.1%,68.7%,51.3%,31.1%,26.1%,71.8%,63.7%,69.3%,65.1%,78.7%,88.6%,31.5%,36.9%
C[C@@H](Nc1cc(F)cc(F)c1)c1cc(C(=O)N(C)C)cc2c(=O)cc(N3CCOCC3)oc12,76.6%,83.7%,31.5%,59.3%,43.1%,27.3%,59.7%,34.9%,12.7%,46.6%,68.2%,87.6%,68.9%,82.4%,-16.4% (active),56.8%,14.8%,24.1%,35.2%,69.2%
